In PubChem BioAssay (NCATS):
“And” between values parts separate entries of the source, which are not always exact repeats. Equal values may be shown once. Results filed as inconclusive are left out. The source holds several records for some structures; these can differ, active in one and inactive in another. The source made the active and inactive calls. The call rests on the fitted dose curve; in most records, active means well fitted curve in the direction sought with a large enough effect; inconclusive means small, poorly fitted or top-dose-only effect, or another doubt; inactive means no such curve, though single readings can be large; an effect the other way counts as inactive or inconclusive.

Key:
KB-3-1 = assay: Cytotoxic Profiling of Annotated Libraries Using Quantitative High-Throughput Screening (AID 1296008); details: Five cell lines viability, CellTiter-Glo ATP luminescence, 48-72 h; max response: stronger effect = lower value; further: nearly all actives have a fitted effect of over 60% in size; further: potency means the concentration at half of the fitted maximal effect; on max response: on the % scale 0 is the no-effect control and ±100 the full control effect
In short: (§1)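 Compounds were pin-transferred onto cells and incubated 48 or 72 hr at 37 degree Celsius, 95% humidity. CellTiter-Glo was added, plates sat 10 min at room temperature, then ATP-coupled luminescence was imaged as the viability read-out.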

NIH3T3 [1] = assay: as above; details: Five cell lines viability, CellTiter-Glo ATP luminescence, 48-72 h; max response: stronger effect = lower value
In short: as §1

HACAT = assay: qHTS assay to identify novel small-molecules to repurpose for Merkel cell carcinoma treatment (AID 1296009); details: MCC and control cell lines, CellTiter-Glo viability, 72 h; further: nearly all actives have a fitted effect of over 60% in size
In short: (§2)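 Viability readout: ATP luminescence (CellTiter-Glo) after 72 hr drug exposure at 37 degree celsius. Dose-response format was 8 points for NPC and 11 points for MIPE; data normalized to in-plate controls.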

HEK293T [2] = assay: as above; details: MCC and control cell lines, CellTiter-Glo viability, 72 h; series mostly up to 44.8 µM
In short: as §2

NIH3T3 [3] = assay: as above; details: MCC and control cell lines, CellTiter-Glo viability, 72 h; at 44.8 µM (top of the series) unless noted
In short: as §2

C33A = assay: Primary qHTS to identify gynecologic anti-cancer compounds using libraries of approved drugs and bioactive compounds (AID 1345084); details: Gynecologic cancer cell panel viability, ATPlite luminescence, 48 h; series mostly up to 57.5 µM; further: on the % scale 0 is the no-effect control and ±100 the full control effect; nearly all actives have a fitted effect of over 55% in size
In short: (§3)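 In this quantitative HTS, cell killing is estimated from loss of ATP-dependent luciferase light. Cells see five compound concentrations over a 48 h exposure.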

CAOV3 = assay: as above; details: Gynecologic cancer cell panel viability, ATPlite luminescence, 48 h; series mostly up to 57.5 µM
In short: as §3

CASKI = assay: as above; details: Gynecologic cancer cell panel viability, ATPlite luminescence, 48 h; series mostly up to 57.5 µM
In short: as §3

Es-2 = assay: as above; details: Gynecologic cancer cell panel viability, ATPlite luminescence, 48 h; series mostly up to 57.5 µM
In short: as §3

HeLa = assay: as above; details: Gynecologic cancer cell panel viability, ATPlite luminescence, 48 h; series mostly up to 57.5 µM
In short: as §3

Hek293T [4] = assay: as above; details: Gynecologic cancer cell panel viability, ATPlite luminescence, 48 h, control line for the selectivity index; series mostly up to 57.5 µM
In short: as §3

JEG-3 = assay: as above; details: Gynecologic cancer cell panel viability, ATPlite luminescence, 48 h; series mostly up to 57.5 µM
In short: as §3

OV90 = assay: as above; details: Gynecologic cancer cell panel viability, ATPlite luminescence, 48 h; series mostly up to 57.5 µM
In short: as §3

PA-1 = assay: as above; details: Gynecologic cancer cell panel viability, ATPlite luminescence, 48 h; series mostly up to 57.5 µM
In short: as §3

[5] = at 44.8 µM (top of the series) unless noted

CC(C)NCC1CCc2cc(CO)c([N+](=O)[O-])cc2N1 (stereo not given)
inactive: max response (KB-3-1) 2.46%

COC(=O)[C@H]1[C@H]2C[C@@H]3c4[nH]c5ccccc5c4CCN3C[C@H]2C[C@@H](OC(=O)c2cc(OC)c(OC)c(OC)c2)[C@@H]1OC
active: Potency (KB-3-1) 7.31 µM
inactive: max response (KB-3-1) -19.2%

CCCCCCCC/C=C\CCCCCCCC(=O)O
inactive: max response (KB-3-1) 4.43%

CN(C)c1cccc(-c2c3c(=O)n(-c4ccccc4Cl)[nH]c3cc(=O)n2C)c1
inactive: max response (KB-3-1) 5.47% | max response (NIH3T3 [1]) -12.2% | outcome (NIH3T3 [1]) | outcome (HACAT; [5]) | Potency (HEK293T [2]) | outcome (NIH3T3 [3]) | Potency (C33A) | Potency (CAOV3) | Potency (CASKI) | Potency (Es-2) | Potency (HeLa) | Potency (Hek293T [4]) | Potency (JEG-3) | Potency (OV90) | Potency (PA-1)

CCCCC(CC)COC(=O)CC(C(=O)OCC(CC)CCCC)S(=O)(=O)O (stereo not given)
inactive: max response (KB-3-1) -3.48% and -14.8%

CC1=C2C(=O)O[C@@H](c3ccoc3)[C@]2(C)CCC1
inactive: max response (KB-3-1) 4.53% | outcome (KB-3-1) | max response (NIH3T3 [1]) 0.635% and 0.0895% | Potency (C33A) | Potency (CAOV3) | Potency (CASKI) | Potency (Es-2) | Potency (HeLa) | Potency (Hek293T [4]) | Potency (JEG-3) | Potency (OV90) | Potency (PA-1)

COc1cc2c(cc1O)CCN[C@]21CS[C@@H]2c3c(OC(C)=O)c(C)c4c(c3[C@H](COC1=O)N1[C@@H]2[C@H]2c3c(cc(C)c(OC)c3O)C[C@@H]([C@@H]1O)N2C)OCO4
active: Potency (KB-3-1) 5.2 nM and 28.2 nM

CCCCC/C=C\C/C=C\CCCCCCCC(=O)O
inactive: max response (KB-3-1) -13.1%

CCC(=O)NS(=O)(=O)c1ccc(-c2c(-c3ccccc3)noc2C)cc1
inactive: max response (KB-3-1) -21.2% | outcome (KB-3-1) | outcome (NIH3T3 [1]) | Potency (HEK293T [2]) | outcome (NIH3T3 [3]) | Potency (C33A) | Potency (CAOV3) | Potency (CASKI) | Potency (Es-2) | Potency (HeLa) | Potency (Hek293T [4]) | Potency (JEG-3) | Potency (OV90) | Potency (PA-1)

O=CCCCC=O
inactive: max response (KB-3-1) -2.08%

CO[C@H]1C[C@@H]2CC[C@@H](C)[C@@](O)(O2)C(=O)C(=O)N2CCCC[C@H]2C(=O)O[C@H]([C@H](C)C[C@@H]2CC[C@@H](OCCO)[C@H](OC)C2)CC(=O)[C@H](C)/C=C(\C)[C@@H](O)[C@@H](OC)C(=O)[C@H](C)C[C@H](C)/C=C/C=C/C=C/1C
inactive: max response (KB-3-1) -27.1%

CC(=O)N[C@@H](CC(=O)N[C@@H](CCC(=O)O)C(=O)O)C(=O)O
inactive: max response (KB-3-1) -12.8%

CC(=O)Oc1cc(C)c(OC(C)=O)c2ccccc12
inactive: max response (KB-3-1) 4.15%

CCCCCCCC(=O)O
inactive: max response (KB-3-1) -16.7%

CC(C)(O)CNc1nc(Nc2ccnc(C(F)(F)F)c2)nc(-c2cccc(C(F)(F)F)n2)n1
inactive: max response (KB-3-1) 4.85% | max response (NIH3T3 [1]) 3.44% and -5.61% | outcome (HACAT; at 17.4 µM (top of the series)) | outcome (HACAT; at 44.8 µM (top of the series)) | Potency (C33A) | Potency (CAOV3) | Potency (CASKI) | Potency (Es-2) | Potency (HeLa) | Potency (Hek293T [4]) | Potency (JEG-3) | Potency (OV90) | Potency (PA-1)

C[C@]12CC[C@@H]3c4ccc(O[C@@H]5O[C@H](C(=O)O)[C@@H](O)[C@H](O)[C@H]5O)cc4CC[C@H]3[C@@H]1CCC2=O
inactive: outcome (KB-3-1) | outcome (NIH3T3 [1]) | outcome (HACAT; [5]) | Potency (HEK293T [2]) | outcome (NIH3T3 [3]) | Potency (C33A) | Potency (CAOV3) | Potency (CASKI) | Potency (Es-2) | Potency (HeLa) | Potency (Hek293T [4]) | Potency (JEG-3) | Potency (OV90) | Potency (PA-1)

CCC(C)(O)C(O)C(=O)OCc1ccc(O[C@@H]2O[C@H](CO)[C@@H](O)[C@H](O)[C@H]2O)c(OC)c1 (stereo not given in full)
inactive: max response (KB-3-1) 4.31% | outcome (NIH3T3 [1]) | outcome (HACAT; [5]) inactive [at 17.4 µM] | Potency (HEK293T [2]) | outcome (NIH3T3 [3]) inactive [at 17.4 µM] | Potency (C33A) | Potency (CAOV3) | Potency (CASKI) | Potency (Es-2) | Potency (HeLa) | Potency (Hek293T [4]) | Potency (JEG-3) | Potency (OV90) | Potency (PA-1)

C[C@]1(OC(=O)/C=C/c2ccccc2)C[C@H](O)[C@]2(O)C=CO[C@@H](O[C@@H]3O[C@H](CO)[C@@H](O)[C@H](O)[C@H]3O)C12 (stereo not given in full)
inactive: max response (KB-3-1) 4.61% | outcome (NIH3T3 [1]) | outcome (HACAT; [5]) inactive [at 17.4 µM] | Potency (HEK293T [2]) | outcome (NIH3T3 [3]) inactive [at 17.4 µM] | Potency (C33A) | Potency (CAOV3) | Potency (CASKI) | Potency (Es-2) | Potency (HeLa) | Potency (Hek293T [4]) | Potency (JEG-3) | Potency (OV90) | Potency (PA-1)

COc1cc2c(cc1O)C1(Cc3ccc4c(c3C1=O)OCO4)N(C)CC2 (stereo not given)
inactive: max response (KB-3-1) 1.1% | outcome (NIH3T3 [1]) | outcome (HACAT; [5]) | Potency (HEK293T [2]) | outcome (NIH3T3 [3]) | Potency (C33A) | Potency (CAOV3) | Potency (CASKI) | Potency (Es-2) | Potency (HeLa) | Potency (Hek293T [4]) | Potency (JEG-3) | Potency (OV90) | Potency (PA-1)

C=C(C(=O)O)[C@@H]1CC=C2CCC[C@H](C)[C@@]2(C)C1
inactive: max response (KB-3-1) 4.53% | outcome (NIH3T3 [1]) | outcome (HACAT; [5]) | Potency (HEK293T [2]) | outcome (NIH3T3 [3]) | Potency (C33A) | Potency (CAOV3) | Potency (CASKI) | Potency (Es-2) | Potency (HeLa) | Potency (Hek293T [4]) | Potency (JEG-3) | Potency (OV90) | Potency (PA-1)

C=C(C)C(=O)O[C@H]1C[C@@](C)(OC(C)=O)[C@@]2(O)CC[C@@](C)(O)[C@H](OC(C)=O)[C@@]23OC(=O)C(COC)=C13
inactive: max response (KB-3-1) 6.06% | outcome (NIH3T3 [1]) | outcome (HACAT; [5]) inactive [at 17.4 µM] | Potency (HEK293T [2]) | outcome (NIH3T3 [3]) inactive [at 17.4 µM] | Potency (C33A) | Potency (CAOV3) | Potency (CASKI) | Potency (Es-2) | Potency (HeLa) | Potency (Hek293T [4]) | Potency (JEG-3) | Potency (OV90) | Potency (PA-1)
